FLuc modulator = inhibits or activates purified firefly luciferase, miR-21 counter-screen; P08659; purified FLuc, Km substrates, luminescence inhibition; Potency, µM (highest dose often 57.5 µM), actives largely listed as inhibitors; 360,000 tested, 6.9% active; AID 588342; also: nearly all actives have a fitted effect of over 55% in size
Target sequence (P08659 whole entry, looked up): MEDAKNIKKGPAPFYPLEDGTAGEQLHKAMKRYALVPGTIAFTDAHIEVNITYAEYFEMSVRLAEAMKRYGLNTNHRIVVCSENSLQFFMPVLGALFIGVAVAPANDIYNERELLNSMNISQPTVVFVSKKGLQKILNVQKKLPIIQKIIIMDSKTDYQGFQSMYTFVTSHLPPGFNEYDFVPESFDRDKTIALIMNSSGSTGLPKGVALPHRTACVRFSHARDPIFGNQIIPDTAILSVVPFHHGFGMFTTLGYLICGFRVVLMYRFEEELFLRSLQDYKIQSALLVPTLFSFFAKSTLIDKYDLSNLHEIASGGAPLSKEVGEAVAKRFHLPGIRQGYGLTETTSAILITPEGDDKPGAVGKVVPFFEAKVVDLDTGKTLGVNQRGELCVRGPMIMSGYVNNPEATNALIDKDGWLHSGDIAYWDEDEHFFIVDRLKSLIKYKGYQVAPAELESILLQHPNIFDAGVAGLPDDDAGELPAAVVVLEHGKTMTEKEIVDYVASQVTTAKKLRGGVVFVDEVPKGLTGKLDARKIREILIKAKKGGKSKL
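Purified P. pyralis luciferase, 10 nM final, with Km-level 10 uM D-luciferin and 10 uM ATP in 50 mM Tris acetate pH 7.5, 10 mM Mg acetate, 0.01% Tween-20, 0.05% BSA; 6-point qHTS titration about 60 µM downward; luminescence read.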
NPC1 promoter act = activates the NPC1 promoter. Huh7 NPC1 promoter luciferase reporter, 24 h. Potency, µM (titrated, usually from 9.22 µM), hits mostly activators. 320,000 tested, 2.4% active; also: nearly all actives have a fitted effect of over 60% in size
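Luminescence from an NPC1 promoter-driven luciferase reporter in stably transfected Huh7 cells was measured after 24 h compound treatment at 37 °C, followed by 10 min ambient incubation with luciferase detection reagent.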
Rab9 promoter act = Rab9 promoter activation; AID 485297; Huh7 Rab9 promoter-luciferase reporter, luminescence, 24 h; 320,000 tested, 2.8% active; Potency, µM (top dose mostly 9.22 µM), actives largely listed as activators; also: nearly all actives have a fitted effect of over 60% in size
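Using Huh7 cells stably transfected with Rab9 promoter–luciferase, compounds were incubated 24 h at 37 °C, 5% CO2; luciferase luminescence was read 10 min after reagent addition.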
ELG1 genotox = inducers of genotoxicity in HEK293T ELG1-luciferase cells. HEK293T ELG1-luciferase reporter, luminescence, 16 h. Potency, µM (series often up to 46 µM), most hits filed as activators. 330,000 tested, 1.3% active. AID 504466; also: nearly all actives have a fitted effect of over 60% in size
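Genotoxic stress is detected as increased luminescence from luciferase-tagged ELG1 in HEK293T cells, measured with ONE-Glo after a 16 hr treatment at 37 °C.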
SMN2 splice enh = SMN2 splice variant enhancement. Potency, µM (series often up to 46.1 µM), most hits filed as activators. AID 1458. 210,000 tested, 2.8% active. HEK293 SMN2-luciferase splicing reporter, luminescence, 30-36 h; also: nearly all actives have a fitted effect of over 55% in size
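HEK293 cells carry an SMN2 minigene-luciferase reporter in which exon 7 inclusion puts luciferase in frame. Cells were seeded at 2000 cells/well, attached for 10-12 hours, then exposed to compounds for 30-36 hours at 37C before ONE-Glo luminescence.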
ELG1 repair inh = blocks ELG1-dependent DNA repair in HEK293T cells; HEK293T ELG1-luciferase reporter, luminescence, 16 h; DNA damage induced by 5-fluorouridine; AID 504467; 330,000 tested, 2.3% active; Potency, µM (titrated, usually from 46.1 µM), most hits filed as inhibitors; also: nearly all actives have a fitted effect of over 55% in size
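5-Fluorouridine DNA damage + compound/DMSO, 2,000 cells/well, 16 h, 37 °C/5% CO2. ONE-Glo, 30 min RT, luminescence. Readout = decrease in reporter signal.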
Numbers stand for hits; – = inactive; ? = inconclusive; · = no result shown; [ ] = another dose, or the depositor's remark. Compounds with a hit are over-represented: about 9.4% of the library has one in this group of screens. Calls follow the shape of the dose curve; as a rule, active = well fitted curve in the direction sought with a large enough effect; inconclusive = small, poorly fitted or top-dose-only effect, or another doubt; inactive = no such curve, though single readings can be large; an effect the other way counts as inactive or inconclusive.

SMILES	FLuc modulator	NPC1 promoter act	Rab9 promoter act	ELG1 genotox	SMN2 splice enh	ELG1 repair inh
CC(=O)CSc1nnc2cc(C)c3cc(C)cc(C)c3n12	–	·	·	·	·	·
O=C(Nc1ncc([N+](=O)[O-])s1)c1ccco1	10.7µM	1.58µM	1.12µM	2.59µM	·	?
COc1ccc(N2CCN(CCCNC(=O)c3c(C)nn(-c4ccc(F)cc4)c3-n3cccc3)CC2)cc1	–	·	·	·	·	·
O=C(NCCc1cccc(Cl)c1)c1ccc(OC2CCN(Cc3ccccn3)CC2)cc1	19µM	?	–	?	·	?
NNC(=O)COc1ccc(-c2nccc(-c3ccc(F)cc3)n2)cc1	?	–	–	–	·	–
CNC(=S)/N=C(/Nc1ccccc1)c1ccccc1	–	–	–	–	–	–
c1ccc(-c2noc(-c3cccnc3)n2)cc1	9.53µM	·	·	·	?	·
C=CC[n+]1ccc(/C=C2\C=Cc3cc(C)ccc3N2CC)c2ccccc21	?	–	–	–	–	1.3µM
CN1CCN(C(=O)CCCN2C(=O)/C(=C/c3ccc(Cl)cc3)SC2=S)CC1	–	–	–	–	·	18.3µM
CCC(=O)Nc1ccc(NC(=O)c2cccc(OC)c2)nc1	11µM	?	2.2µM	?	11µM	?
Cc1cccc(NC(=O)c2ccc3snnc3c2)c1C	–	·	·	·	–	·
CCC(=O)Nc1cc(OC)c(NC(=O)c2ccccc2)cc1OC	–	–	–	–	?	–
COC(=O)c1sccc1-c1ccc(C(=O)Nc2ccccc2)o1	7.6µM	3.5µM	2.2µM	?	?	?
COC(=O)c1ccc(-n2c(/C=C\c3cccc(Br)c3)nc3ccccc3c2=O)cc1	–	·	·	·	·	·
Nc1ncnc2c1ncn2[C@@H]1O[C@H](COP(=O)(O)OP(=O)(O)OP(=O)(O)OP(=O)(O)OC[C@@H]2O[C@H](n3cnc4c(N)ncnc43)[C@@H](O)[C@@H]2O)[C@H](O)[C@H]1O	·	·	·	·	–	·
CS(=O)(=O)N1N=C(c2ccc(Br)cc2)CC1c1cccs1 (centres undefined)	15µM	?	?	?	–	?
CCN(C(=O)Cn1c(=O)n(-c2ccccc2)c(=O)c2ccc(C(=O)NCc3ccc4c(c3)OCO4)cc21)c1cccc(C)c1	–	·	·	·	–	·
Cc1ccnc(NC(=O)c2cccc(NC(=O)c3ccccc3C)c2)c1	?	–	–	–	·	–
CCS(=O)(=O)c1ccccc1C(=O)N1CCN(c2nc3ccccc3s2)CC1	–	·	·	·	·	·
CSc1nc(N)n2nc(-c3ccccc3)cc2n1	3.38µM	2µM	2.24µM	10.3µM	·	?
CCOC(=O)c1ccccc1NC(=O)CSc1nnc(Cc2cccn2C)n1-c1ccc(F)cc1	–	–	3.16µM	–	–	–
O=C(Nc1ccc(N2CCOCC2)c(Cl)c1)c1cc2ccccc2o1	8.49µM	3.55µM	3.16µM	–	–	?
Cc1ccc(NC(=O)c2sc3nc4c(cc3c2N)CN(Cc2ccccc2)CC4)cc1	–	·	·	·	–	·
Cc1ccccc1-c1nc2c3c(-c4ccccc4)c(-c4ccccc4)oc3ncn2n1	–	·	·	·	–	·
O=c1[nH]c(/C=C/c2cccc3ccccc23)nc2ccccc12	–	–	?	–	–	?
SMILES	FLuc modulator	NPC1 promoter act	Rab9 promoter act	ELG1 genotox	SMN2 splice enh	ELG1 repair inh
CC(=O)c1cc(C)oc1C	·	·	·	·	–	·
Cc1cccc(-c2ccc3ncnc(N(C)Cc4ccco4)c3c2)c1	?	–	–	·	·	·
COc1ccc(NC(=O)c2ccco2)cc1NC(=O)COc1ccccc1Cl	–	·	·	·	–	·
CC(=O)c1cccc(NC(=O)CC2S/C(=N/N=C/c3ccccc3)NC2=O)c1 (centres undefined)	–	–	–	–	–	–
COc1ccccc1C(=O)Nc1ccc(NC(=O)c2ccco2)cn1	6µM	?	?	?	·	?
COc1c2c(c3c(c1CCC(=O)O)OC(C)(C)C=C3)OC(C)(C)C=C2	·	·	·	·	–[9.22 µM]	·
O=C(CSc1ccccc1)Nc1ccccc1C(=O)O	21µM	·	·	·	–	·
O=c1c(Cl)c(NCCCO)cnn1-c1nc2ccccc2[nH]1	12µM	?	?	16µM	?	?
CCC(=O)C1CCCN(C(=O)CCc2nnc(-c3ccc(C(C)=O)s3)o2)C1 (centres undefined)	11µM	?	?	?	·	?
CCCNC(=O)COCc1cc(-c2ccc(F)cc2)on1	–	·	·	·	·	·
O=C(N/N=C/c1cc2c(cc1[N+](=O)[O-])OCO2)c1ccc2c(c1)OCO2	?	–	–	–	·	–

Assay outcomes deposited in PubChem BioAssay by National Center for Advancing Translational Sciences (NCATS).
